Results reported in PubChem BioAssay AID651820 (National Center for Advancing Translational Sciences (NCATS), 2012).
In all, about 340,000 compounds went through this assay and about 12,000 (3.5%) were called active. Roughly 18% stayed inconclusive and do not appear here. The sample as a whole holds a higher share of actives than the screen did. Unmarked numbers belong to inactive results. The call rests on the fitted dose curve; in most records, active means well fitted inhibition curve with a large enough effect; inconclusive means small, poorly fitted or top-dose-only effect, or another doubt; inactive means no such curve, though single readings can be large or run the other way.

assay: qHTS Assay for Inhibitors of Hepatitis C Virus (HCV); details: Huh7.5.1 HCVcc-Cre infection, luciferase reporter, 44 h; series mostly up to 41.8 µM; activity change, negative = inhibition: at the top concentration
Text: Hepatitis C virus (HCV) infects about 200 million people in the world. Many infected people progress to chronic liver disease including cirrhosis with a risk of developing liver cancer. To date, there is no effective vaccine for hepatitis C. Current therapy based on interferon is only effective in about half of the patients and is associated with significant adverse effects. The fraction of people with HCV who can complete a successful treatment is estimated to be no more than 10 percent. Recent development of direct-acting antivirals against HCV, such as protease and polymerase inhibitors, is promising but still requires combination with peginterferon and ribavirin for maximal efficacy. In addition, these agents are associated with high rate of resistance and many have significant side effects. Due to the lack of a culture system for infectious HCV, the search for new HCV drugs has been greatly hampered. […] High-throughput screening (HTS) with an infectious HCV system would cover the complete spectrum of potentially druggable targets in all stages of HCV lifecycle, and would have more biological relevance than other cell-based assays. Moreover, targeting several key processes in the viral life cycle may not only increase antiviral efficacy; more importantly, it may also reduce the capacity of the virus to develop resistance to the compound. The goal of this project is to identify novel HCV inhibitors as new therapies for hepatitis C, using a highly sensitive and specific assay platform which is based on a HCV infectious cell culture system established in the laboratory and adapted for high-throughput HCV drug screen. NIH Chemical Genomics Center [NCGC] NIH Molecular Libraries Probe Centers Network [MLPCN] MLPCN Grant: MH095511 Assay Submitter (PI): Jake Liang, NIDDK
The assay will start with plating 1,000 cells/well in 3 µL volume and culture for 4 h. Then 23 nL of compounds from the library collection will be added to each well, followed by adding 2.5 µL of HCVcc-Cre virus (~ 0.5 moi) and further cultured for 44 h before the luciferase assay. A volume of 4.5 µL luciferase substrates will be added to each well and the plates will be incubated at room temperature for 15 min. and then read for 15 sec. for the luciferase activity
On the % scale 0 is the no-effect control and ±100 the full control effect.

| Compound | activity change, negative = inhibition | Potency |
| --- | --- | --- |
| O=C(NC1C2CC3CC(C2)CC1C3)c1ccc(N2CCNCC2)c([N+](=O)[O-])c1 (configuration not stated) | -6.97% |  |
| CCOc1ccc(C(C)NC(=O)CN2C(=O)NC3(CCCCC3)C2=O)cc1OCC (configuration not stated) | -0.805% |  |
| CCOc1ccc(Br)cc1S(=O)(=O)Nc1ccc(S(=O)(=O)Nc2cc(C)on2)cc1 | 4.99% |  |
| Cc1ccc(C(=O)c2ccc(N3CCN(C)CC3)c([N+](=O)[O-])c2)cc1 |  | 10 µM (active) |
| CC(CNC(=O)Cn1cnc2c(OCc3ccccc3)ncnc21)c1ccccc1 (configuration not stated) | 2.55% |  |
| CCOc1ccc(/C=C(/C#N)c2nnc(N3CCOCC3)n2-c2ccccc2)cc1OC | 2.12% |  |
| NC(=O)C1(Nc2ccccc2Cl)CCCC1 | -11.2% |  |
| CCN(CC)S(=O)(=O)c1ccc(N(C)Cc2cccc(OC)c2OC)nc1 |  | 3.98 µM (active) |
| Cc1cccc(N2CCN(c3ccc(C(N)=O)cc3[N+](=O)[O-])CC2)c1C | 22.1% |  |
| O=C1c2ccccc2C(=O)C1C(=O)C1CC1 | 0.357% |  |
| Clc1ccc(CSc2nnc(/C=C/c3ccccc3)o2)c(Cl)c1 | -3.62% |  |
| COc1ccc(COC(=O)c2n[nH]c3ccccc23)cc1F | -17.8% |  |
| CCN1C[C@@H]2[C@@H]3C(=O)N(Cc4ccccc4)C(=O)[C@@H]3[C@](Cc3ccccc3)(C(=O)OC)N2C1=NC1CCCCC1 | 11.2% [at 8.37 µM] |  |
| COc1ccc(CCNc2nc3ccc(C)cc3n3cnnc23)cc1OC | -4.98% |  |
| N#CCN(C(=O)COC(=O)C1CC2CCCC(C1)C2=O)c1ccccc1 (configuration not stated) | 3.03% |  |
| Nc1c(N(Cc2ccco2)C(=O)c2cccc(F)c2)c(=O)[nH]c(=O)n1Cc1ccccc1 | 7.23% |  |
| COc1ccc(S(=O)(=O)N2CCCCCC2)cc1C(=O)N(C)Cc1cccc(OC)c1OC | 1.99% |  |
| O=C(C[C@H]1C[C@H](C(=O)N2CCOCC2)[C@@]2(CCC3CCCC3)c3[nH]c4ccc(Cl)cc4c3CCN2C1=O)NCc1ccco1 | 43.8% |  |
| Nc1ccccc1Sc1ccc(C(F)(F)F)cc1[N+](=O)[O-] | -1.94% |  |
| O=C(CCNC(=O)c1ccc(Cl)cc1)NC1CCCc2ccccc21 (configuration not stated) | -24.4% |  |
| CN(C)c1ccc(CSc2ccccc2)cc1 | 8.39% |  |
| CC(C)(C)S(=O)(=O)N1Cc2cc(CO)cc(CCO)c2[C@H]1CCO | 13.6% |  |
| CCN(CC)S(=O)(=O)c1ccc(Cl)c(NC(=O)c2ccncc2)c1 | -20.9% |  |
| O=C(COc1coc(CN2CCN(c3ccccc3F)CC2)cc1=O)N1CCc2ccccc21 | 13.6% [at 8.37 µM] |  |

| Compound | activity change, negative = inhibition | Potency |
| --- | --- | --- |
| Cc1csc(NC(=O)c2ccc(C)s2)n1 | 1.16% |  |
| Cc1ccc(Nc2nnc(SCc3ccccc3)s2)cc1 | -17.6% |  |
| Cc1ccc(C)c(N2CCN(C(=O)CCc3nc(-c4cccc(C(F)(F)F)c4)no3)CC2)c1 | 2.72% |  |
| Cc1csc(NC(=S)Nc2cccc(Cl)c2)n1 |  | 12.6 µM (active) |
| Cc1cc(N2CCOCC2)nc(-c2ccc(Br)cc2)n1 |  | 10 µM (active) |
| CCN(CC)c1ccc(/C=N/NC(=O)CNC(=O)c2cccnc2)cc1 | 5.9% |  |
| O=C(NCCCN1CCOCC1)c1cc(-c2ccc(Cl)cc2)on1 |  | 11.2 µM (active) |
| COc1ccc(S(=O)(=O)Nc2cccc3c2O[C@H](CN(C)S(=O)(=O)c2ccc(OC)cc2)[C@@H](C)CN([C@H](C)CO)C3=O)cc1 | 13.2% |  |
| CN(C)/N=C/c1cn(-c2ccccc2)nc1-c1cccnc1 | -5.06% |  |
| CCCc1nc(NCc2ccc3c(c2)OCO3)c2nnn(Cc3ccccc3Cl)c2n1 | 9.92% |  |
| CCC1CCCCN1CCCNC(=O)c1cc2c(Cl)nc3ccccc3c2s1 (configuration not stated) |  | 8.91 µM (active) |
| O=C1CCC/C=C/C[C@@H](CC(=O)N(CCO)Cc2ccccc2)C(=O)NC[C@H](c2ccccc2)O1 | 15% |  |
| Cc1ccc(NC(=O)Cn2cnc3c(OCc4ccccc4)ncnc32)cc1C | 4.25% |  |
| CC(C)CC1(C)NC(=O)N(CC(=O)Nc2ccc3c(c2)OCCO3)C1=O (configuration not stated) | 5.63% |  |
| O=C(COC(=O)Cc1ccccc1F)NCCc1ccccc1 | -2.44% |  |
| CCCc1nc2ccccc2c(C(=O)OCc2nnc(-c3cc(OC)c(OC)c(OC)c3)o2)c1CC |  | 2.82 µM (active) |
| Cc1ccc(CNC(=O)Cn2cnc3c(NCc4ccccc4)ncnc32)o1 | -2.28% |  |
| CCN(CC)S(=O)(=O)c1ccc(N(C)CCc2ccc(OC)c(OC)c2)nc1 | -23.1% |  |
| CC1CN(Cc2ccccc2)C(=S)NC1=O (configuration not stated) | 33.1% |  |
| Cc1ccc(C2CCN(C(=S)Nc3cccc(Cl)c3)C2)cc1 (configuration not stated) |  | 12.6 µM (active) |
| CSCc1cc(N2CCOCC2)nc(SCc2ccc(Cl)cc2Cl)n1 | -16.6% |  |
| Cc1ccccc1N1CCN(C(=O)c2cccnc2)CC1 | 1.85% |  |
| CC(=O)c1cc(CN2CCC(C(=O)Nc3cccc(-c4cscn4)c3)CC2)cs1 |  | 10 µM (active) |
